From PubChem BioAssay
Most compounds without a hit are left out; they make up all but 21% or so of the library.
Pf growth 96h: P. falciparum growth inhibition at 96 hour, primary screen for plastid delayed-death inhibitors; P. falciparum luciferase reporter growth, 96 h; Potency, µM (doses to about 28.7 µM), without a hit: at the top dose activity change, negative = inhibition, most hits filed as inhibitors; 6.9% of 320,000 active; also: potency is read from the fitted curve at half-maximal effect; % is scaled to controls: 0 for no effect and ±100 for the full control effect
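Two-generation exposure (96 h) targets delayed-death phenotype. Reporter parasites carrying integrated firefly luciferase, in red cells at 2% hematocrit and 0.05% parasitemia final, kept at 37 C, 5% CO2; luminescence loss indicates inhibition.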
CHX counter: affects cycloheximide protein synthesis inhibition readout, counter-screen | cell reporter, cycloheximide protein synthesis inhibition counterscreen | AID 2314 | max response, % | 12% of 300,000 active; in the data active = max response mostly above about 13%, no sharp cut-off; inactive = mostly below about 14%; also: read at 38.3 µM for the half of the compounds with a filed dose; 0% is about no effect
Pf growth 48h: P. falciparum growth inhibition at 48 hours (one generation) | Potency, µM (highest dose often 28.7 µM), without a hit: top-dose activity change, negative = inhibition, usual class: inhibitors | P. falciparum luciferase growth in erythrocytes, 48 h | 5.9% of 310,000 active; also: potency is read from the fitted curve at half-maximal effect; % is scaled to controls: 0 for no effect and ±100 for the full control effect
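Luciferase-expressing parasites in RBCs, 2% Hct / 0.1% parasitemia final; RPMI 1640 + 0.5% Albumax; 37 C, 5% CO2, one generation; luminescence read-out, lower signal = inhibition.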
Shiga toxin inh: inhibitors of Shiga toxin in Vero cells | Vero cells, Shiga toxin protein synthesis inhibition reporter | 9.2% of 290,000 active | inhibition, % at 38.7 µM | AID 2315; in the data active = inhibition mostly above about 28%, no sharp cut-off; inactive = mostly below about 43%; also: 0% is about no effect
Active calls of the source: *; ? = inconclusive; / = no result given; + = active, no number. Unless noted, calls follow the shape of the dose curve; as a rule, active = well fitted inhibition curve with a large enough effect; inconclusive = small, poorly fitted or top-dose-only effect, or another doubt; inactive = no such curve, though single readings can be large or run the other way.

SMILES | Pf growth 96h | CHX counter | Pf growth 48h | Shiga toxin inh
O=C(NCC1CCCO1)c1ccc(/C=N/O)nc1 (stereo not given) | 14.7µM* | -3.5 | 0.2% | -9.6
O=C(COC(=O)c1ccccc1Nc1ccccc1)c1ccccc1 | -24.5% | 29.8* | -0.8% | 34.7
S=C(NCc1ccccn1)Nc1ccc(Cl)c(Cl)c1 | ? | 27.9 | ? | 15.8
Cc1cccc(NC(=S)N(CCN2CCOCC2)Cc2ccccc2F)c1 | ? | 15.0 | ? | -10.5
CCOC(=O)CCC(NC(=O)CCCC(=O)NC(CCC(=O)OCC)C(=O)OCC)C(=O)OCC (stereo not given) | -5.0% | 0.6 | 1.6% | -8.3
O=C1C=C(c2ccccc2Oc2ccccc2)C[C@@H](c2ccc3c(c2)OCO3)C1 | ? | / | 3.7µM* | /
COc1ccc(/C(C)=N/NC(=O)Cc2ccc(Cl)cc2)cc1 | 1.4% | -2.5 | 11.0% | /
CCN(C(=O)c1coc(=O)c(Br)c1)c1ccc2c(c1)OCO2 | ? | 27.2* | ? | 85.9*
COC(=O)c1ccccc1CSc1nsc(/C=C/N(C)C)c1C#N | -18.2% | -5.8 | ? | -9.7
Cc1ccc2nc(N3CCC(C(=O)NC4CCCCC4)CC3)sc2c1 | ? | -9.3 | -15.3% | -2.3
COc1ccc(-c2csc3ncnc(N4CCN(c5ccccc5O)CC4)c23)cc1 | -15.5% | 8.9 | 19.2% | -8.7
C/C(=N\NC(=O)CSCc1ccc(Cl)cc1)c1ccc(NC(=O)c2ccccc2)cc1 | 63.9% | 23.0* | / | 20.6
COc1cc(CN2CCN(C(=O)CC(C)C)CC2)c([N+](=O)[O-])cc1OC | 31.9% | -0.1 | -2.2% | -1.3
Fc1ccccc1NC(=S)NCc1ccccc1 | 27.2% | 10.3 | 7.9% | 45.9
CC[C@@]12C(=O)N(c3ccc(OC)cc3)C(=O)N1[C@H](c1ccc(Cl)cc1)[C@@H]1C(=O)N(C3CCCCC3)C(=O)[C@@H]12 | ? | -2.6 | ? | -8.6
CCN(CC)c1ccc(C(=O)Nc2cccc(F)c2)cc1 | 25.0% | 27.8* | 4.9% | 42.1
COc1ccc(CNC(=O)CNC(=O)CNS(=O)(=O)c2ccc(C)c(C)c2)cc1 | 13.9% | -6.4 | 19.8% | 9.4
CC(C)C(=O)N1CCc2cc(-c3csc(N)n3)ccc21 | -12.4% | 21.6* | 10.4µM* | 37.3
N#Cc1ccc(Cl)cc1NC(=O)COC(=O)[C@H](CCC(N)=O)NC(=O)c1ccc(F)cc1 | 33.2% | -3.9 | 6.2% | 5.9
Clc1cccc(-c2ccc(CNCCCN3CCOCC3)o2)c1 | -9.8% | 7.6 | ? | 15.2
O=C(NCCCc1ccccc1)C1CCC(=O)N(Cc2ccc(Cl)cc2)C1 (stereo not given) | ? | 35.5* | 15.8% | 38.2*
Cc1ccc(NC(=O)CCn2c(=O)c3cccn3c3ccccc32)cc1C | 12.5% | 10.7 | ? | 26.5*
Cc1cccn2c(=O)c(/C=C(\C#N)C(=O)NCc3ccco3)c(N3CCCCC3)nc12 | 2.94µM* | -1.3 | ? | -1.9
CCCOc1ccc(C(O)C(CN2CCOCC2)c2ccccc2)cc1 (stereo not given) | 8.28µM* | -2.4 | 8.28µM* | 3.0
O=C(CSc1ccccn1)Nc1nc2ccc(Br)cc2s1 | ? | 25.2* | -6.0% | 37.9
SMILES | Pf growth 96h | CHX counter | Pf growth 48h | Shiga toxin inh
CN(Cc1ccc(F)cc1)Cc1nc(CCc2ccccc2)no1 | 0.6% | 1.2 | 16.0% | -9.7
CCOc1cc(Cl)c(S(=O)(=O)NCCCN2CCOCC2)cc1Cl | -12.0% | -4.7 | 3.0% | -6.4
Clc1ccc(SCc2nc3ccccc3[nH]2)cc1 | 99.4% | 49.1* | 62.5% | +
O=C(O)c1cccc(NC(=O)c2ccc3c(c2)C(=O)N(c2cccc([N+](=O)[O-])c2)C3=O)c1 | 5.86µM* | -2.5 | 38.1% | 1.6
CCc1nnc(NC(=O)CC(C)c2ccccc2)s1 (stereo not given) | -41.2% | 7.4 | 10.1% | /
O=C(Cc1ccccc1[N+](=O)[O-])NCc1ccc2c(c1)OCO2 | 92.6% | 58.3* | 113.6% | 69.0*
Cc1[nH]c(=O)[nH]c(=O)c1/C=N/NC(=O)CCNC(=O)OC(C)(C)C | 16.7% | 17.6* | 8.9% | -6.2
COc1ccc(CC(=O)NC(C)c2nnc(SCC(=O)c3ccc(OC)cc3)n2C)cc1 (stereo not given) | ? | -1.1 | 13.9% | 2.6
COc1ccccc1CNc1ccccc1F | 21.8% | 16.9* | 26.0% | 23.9
